According to PubChem BioAssay AID602141 (Sanford-Burnham Center for Chemical Genomics, 2011):
Among all 360,000 compounds or so, about 1,300 (0.36%) were called active. The sample as a whole holds a higher share of actives than the screen did. A number with no mark means an inactive call.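 The calls were made as follows: active = corrected activity change at or below -50% at 5 µM; inactive = the rest.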

assay: cytotoxicity in KKLEB CF airway cells, primary screen, cytotoxicity control for CF NF-kB inhibitor project, cell-based, uHTS, fluorescence assay plates (AID 602141); details: KKLEB CF airway cells viability, ATPlite luminescence, overnight; at 5 µM; hits give low values; cells stimulated with P. aeruginosa culture filtrate

Row | Structure (SMILES) | activity change (cytotoxicity)
1 | CO[C@@H]1[C@@H](OC(N)=O)[C@@H](O)C(Oc2ccc3c(O)c(NC(=O)c4ccc(O)c(CC=C(C)C)c4)c(=O)oc3c2C)OC1(C)C (some centres not stated) | 44.1%
2 | CSc1cccc(NC(=O)CN2C(=O)COc3ccc(S(=O)(=O)N4CCOCC4)cc32)c1 | 6.5%
3 | CCN1CCN(C(=O)CN(C)S(=O)(=O)c2ccc(OC)cc2)CC1 | 3.4%
4 | O=C(O)c1cccnc1Sc1ncnc2sc3c(c12)CCC3 | 15.9%
5 | COc1cc(NS(=O)(=O)c2ccc(NC(=S)NC(=O)c3ccc(Br)cc3)cc2)ncn1 | 1%
6 | CCC/C(O)=C1\C(=O)CC(C)(C)CC1=Nc1ccccc1OC | 21.9%
7 | CCN1CCC2(CC1)N=C(c1ccc(F)cc1)C(=S)N2C(=O)c1ccc(C)cc1 | 2.3%
8 | Cc1ccc(NC(=O)C(c2ccccc2)N2CCN(C(=O)c3ccco3)CC2)cc1 (configuration not stated) | 19.2%
9 | COc1cc(SC)ccc1C(=O)Nc1nc(C)cs1 | -88.8% (active)
10 | COc1cccc(NC(=S)N(Cc2ccc(C)cc2)Cc2ccccn2)c1 | 2.6%
11 | C=CCNC(=S)NNC(=O)COc1c(Cl)cc(Cl)cc1Cl | -16.4%
12 | O=C(Nc1cccc([N+](=O)[O-])c1)N1CCc2ccccc2C1 | -12.4%
13 | O=C(Nc1cccc2ccccc12)c1[nH]c(-c2ccccc2)c2c1C(=O)N(C1CC1)C2=O | -52.9% (active)
14 | Cc1ccc(C(NC(=O)C2CCN(CCOc3ccc(Cl)cc3Cl)CC2)c2ccccn2)cc1 (configuration not stated) | -0.6%
15 | COc1ccc(C(=O)CCC(=O)Nc2cccnc2)c(OC)c1 | -8.9%
16 | Oc1ccc(Br)cc1/C=N/Nc1ccccn1 | -94.7% (active)
17 | O=C(OC12CC3CC(CC(C3)C1)C2)c1ccc(NCc2cc(O)ccc2O)cc1 | -63.4% (active)
18 | CCN(CC(=O)Nc1ccccc1C(F)(F)F)C(=O)C1CCN(C(=O)Nc2ccccc2)CC1 | -2.1%
19 | Cc1ccccc1OCC(=O)Nc1nc(C)c(C(=O)N(C)C)s1 | 2.2%
20 | CC(C)CCn1c(=O)c2c(nc3n2CCCN3Cc2ccccc2)n(C)c1=O | -20.8%
21 | O=C(O)CC12CC3CC(C1)CC(n1ncc(NCc4ccc(F)cc4)c(Cl)c1=O)(C3)C2 | -4.6%

Row | Structure (SMILES) | activity change (cytotoxicity)
22 | O=C(Nc1cccc2ccccc12)c1onc2c1CCCC2 | 5.7%
23 | Cc1ccc(-c2cn3cc(C)ccc3n2)cc1 | -61.7% (active)
24 | CCOC(=O)NC(=O)C(=CNc1cccc(OC)c1)C(=O)NC(=O)OCC | 17.8%
25 | COC(=O)c1ccc(C(=O)Nc2cc(Cl)ccc2Cl)cc1NC(=O)c1ccccc1C | -62.7% (active)
26 | CC(=O)NCCn1c(SCC(=O)Nc2ccc(C)cc2)nc2ccccc2c1=O | 4.4%
27 | COc1ccc(NC(=O)Cn2c(-c3ccc(OC)cc3)cn(-c3ccc(C)cc3)c2=O)cc1 | 12.5%
28 | CCCCC(c1nnnn1CS(=O)(=O)c1ccc(C)cc1)N1CCC(C(N)=O)CC1 (configuration not stated) | -15%
29 | O=C(CC1CCCCC1)Nc1c2c(nn1-c1ccc(F)cc1)CS(=O)(=O)C2 | -3.9%
30 | CCOC(=O)c1cnc(COc2ccccc2Cl)[nH]c1=O | 4.6%
31 | Cc1cccc(-n2ncc(Cl)c(Cl)c2=O)c1 | -97.1% (active)
32 | COc1ccc(C2SCCN2S(=O)(=O)c2ccccc2)cc1OC (configuration not stated) | -14.9%
33 | COc1ccccc1NC(=O)CSc1nnc(CNC(=O)c2ccccc2F)o1 | -0.3%
34 | COc1cccc(NCCC(=O)c2cccc([N+](=O)[O-])c2)c1 | 1.2%
35 | COc1ccc(CN(C(=O)c2cccs2)c2nccs2)cc1OC | 5.6%
36 | O=C(COC(=O)/C(=C/c1cccs1)c1cccs1)NCc1ccccc1Cl | 4.5%
37 | Cc1ccc(CNC(=O)COc2ccc(S(=O)(=O)NC(C)C)cc2)cc1 | -0.1%
38 | CCCSc1nsc(N)n1 | -4.9%
39 | NC(c1csc(NC(=O)Nc2cccc(C(F)(F)F)c2)n1)C1CCCCC1 (configuration not stated) | -57.8% (active)
40 | Cc1ccc(CC(=O)Nc2ccc(OC(F)F)c(Cl)c2)cc1C | 5.1%
41 | CCOC(=O)C1CCCN(C(=O)C2CCN(c3nnc(-n4cccc4)s3)CC2)C1 (configuration not stated) | -8.3%
42 | O=C(CNC(=O)c1cc(S(=O)(=O)N2CCOCC2)ccc1N1CCCC1)Nc1ccc(F)c(F)c1 | 8%

Row | Structure (SMILES) | activity change (cytotoxicity)
43 | O=C(/C(=N\O)n1cncn1)c1ccc(Br)cc1Br | -5.9%
44 | CC(C)(C)c1nc2ccccc2c(=O)n1N1C(=O)c2ccccc2C1=O | -12.6%
45 | CCOc1ccc(NC(=O)CSc2nc3ccccc3c(=O)n2Cc2cccs2)cc1 | -54.6% (active)
46 | CCCn1nnc2sc3c(c2c1=O)CCC(C)C3 (configuration not stated) | -55.8% (active)
47 | CSc1nnc(NC(=O)c2nc(S(=O)(=O)Cc3ccc(C)cc3)ncc2Cl)s1 | -74.7% (active)
48 | CC(Oc1ccc(F)cc1F)C(=O)/C=C/N(C)C (configuration not stated) | 4.1%
49 | CCOC(=O)c1c(C)[nH]c2c1-c1ccccc1C(=O)C2=O | -91.6% (active)
50 | Cc1cccc(C)c1NC1=NC(=S)N(c2ccc(N(C)C)cc2)C1(C)C | -3.7%
51 | O=C(NC(Nc1nc2ccc([N+](=O)[O-])cc2s1)(C(F)(F)F)C(F)(F)F)c1ccccc1 | -70.6% (active)
52 | Cc1cc2c(C)nc(N/N=C/c3ccccc3)nc2o1 | 16.3%
53 | Cc1cccc(C(=O)O)c1[N+](=O)[O-] | 14%
54 | Cc1ccc(CS(=O)(=O)c2ncc(Cl)c(C(=O)Nc3nnc(C)s3)n2)cc1 | -93.7% (active)
55 | CCCNC(=O)CCn1cc(-c2ccc(OC)cc2)nc1CCN | 2.3%
56 | CS(=O)(=O)N(CC(=O)N/N=C/c1ccccn1)c1ccc(Oc2ccccc2)cc1 | 1.8%
57 | O=C(Nc1ccccc1Cl)c1ccccc1S(=O)(=O)c1ccccc1[N+](=O)[O-] | 4.2%
58 | CN(Cc1ccccc1)S(=O)(=O)c1nnc(NC(=O)c2ccccc2F)s1 | -8.6%
59 | O=C(COC(=O)c1cccc(Br)c1)Nc1cccc2c1C(=O)c1ccccc1C2=O | -17.2%
60 | Cc1ccc2nc(-c3ccc(Br)cc3)cn2c1 | -30%
61 | O=C(c1ccc2c(c1)OCO2)N1CCNc2ccccc2C1 | 4.7%
62 | N#CC(=C1SC=CS1)c1nc(-c2ccccc2)cs1 | 9.6%
